Measured values published in ChEMBL document CHEMBL1157539, “Thousands of chemical starting points for antimalarial lead identification” (Nature, 2010).

Columns and labels:
Assay type in all cases: functional
Plasmodium falciparum [1] = assay: GSK_TCMDC: Inhibition of Plasmodium falciparum 3D7 in whole red blood cells, using parasite LDH activity as an index of growth. Test compounds present at 2uM
Plasmodium falciparum [2] = assay: GSK_TCMDC: Inhibition of Plasmodium falciparum Dd2 in whole red blood cells, using parasite LDH activity as an index of growth. Test compounds present at 2uM
HepG2 = assay: GSK_TCMDC: Percent inhibition of human HepG2 cell line. Test compounds present at 10uM.

Row | SMILES | Inhibition (Plasmodium falciparum [1]) [%] | Inhibition (Plasmodium falciparum [2]) [%] | Inhibition (HepG2) [%]
1 | CCN(CC)CCN(Cc1ccc(-c2ccc(C(F)(F)F)cc2)cc1)C(=O)c1c[nH]c2ccc(Br)cc12 | 90 | 74 | 80
2 | O=C(/C=C/c1ccc(Cl)c(Cl)c1)NCCCCCN1CCC(NC(=O)c2cc(Cl)ccc2F)CC1 | 92 | 32 | 48
3 | CN1CCCN(c2ccnc3cc4c(cc23)N(C(=O)c2ccc(Cl)cc2Cl)CC4)CC1.Cl | 100 | 51 | 6
4 | COc1ccc(-c2ccc(NC(=O)c3cccc(Cl)c3)cc2)cc1CN1CCN(C)CC1.O=C(O)C(F)(F)F | 90 | 33 | 42
5 | COc1cccc(-c2nn(C)c3sc(C(=O)Nc4cccnc4)cc23)c1 | 86 | 34 | 1
6 | Cc1cc(Cl)ccc1NC(=O)NCCCCCN1CCC(c2c[nH]c3ccccc23)CC1 | 91 | 8 | 59
7 | COc1ccc(CN2CCC(NCc3ccc(C(F)(F)F)cc3)CC2)cc1.O=C(O)C(F)(F)F | 97 | 0 | 37
8 | CC1(C)N=C(N)N=C(N)N1c1cccc(C(F)(F)F)c1.Cl | 95 | 68 | 60
9 | CCc1ccc(NC(=O)c2ccc(CN3CCCN(Cc4cccc(Cl)c4)CC3)cc2)cc1.O=C(O)C(F)(F)F | 84 | 2 | 50
10 | CN1CCC(Oc2cc(CN3CC[C@H](NC(=O)c4ccc(Cl)c(Cl)c4)C3)ccc2I)C1.O=C(O)C(F)(F)F (stereo partly specified) | 97 | 24 | 68
11 | CCNc1cc(C)nc(Nc2ccc(F)cc2)n1 | 100 | 57 | 1
12 | CC1CCN(CC[C@H]2CCCN2S(=O)(=O)c2cccc(NC(=O)c3ccc(-c4ccc(Cl)cc4)o3)c2)CC1 | 100 | 65 | 45
13 | Cc1ccc(Cn2ncc(N3CC(C)NC(C)C3)c(Cl)c2=O)cc1NC(=O)Nc1ccc(-c2ccccc2)cc1.O=C(O)C(F)(F)F (stereo unspecified) | 100 | 29 | 51
14 | COc1cc(F)c2ncc(F)c(CCN3C[C@H](CNCc4ccc5c(n4)NC(=O)CS5)[C@H](O)C3)c2c1.Cl | 91 | 47 | 10
15 | Cc1cc(CN2CCCN(c3ccc4c(c3)CCN(Cc3ccc(-c5ncc[nH]5)cc3)CC4)CC2)n(C)n1 | 86 | 8 | 5
16 | O=C(Cc1c[nH]cn1)Nc1cccc(-c2ccc(-c3nc4cc(C(F)(F)F)ccc4[nH]3)cc2)c1 | 100 | 99 | 10
17 | CC(C)(C)NCCN(Cc1ccc(-c2ccc(C(F)(F)F)cc2)cc1)C(=O)Cn1c(SCc2ccc(F)cc2)nc(=O)c2c1CCC2.O=C(O)C(O)C(O)C(=O)O | 97 | 84 | 64
18 | CC(C)N1CCCN(C(=O)C2CCN(c3ccc(C(=O)N4CCCC4)cn3)CC2)CC1.Cl | 86 | 12 | 41
19 | CC(C)CCNCc1ccc(OCc2cccc(COc3ccc(CNCCC(C)C)cc3I)c2)c(I)c1.Cl | 91 | 49 | 99
20 | CC(=O)N(C)C1CCN(Cc2ccc(-c3ccc(-c4nc5cc(F)ccc5[nH]4)s3)cc2)C1.O=C(O)C(F)(F)F (stereo unspecified) | 98 | 22 | 46
21 | Cc1c(Cc2ccccc2)c(=O)oc2c(C)c3c(cc12)CN(CC(C)c1ccccc1)CO3 (stereo unspecified) | 98 | 98 | 1
22 | CCCCCC(C)C(C)c1cc(O)c2c(c1)OC(C)(C)CC2(O)c1ccnn1C (stereo unspecified) | 98 | 95 | 20
23 | COc1ccc(-c2cc(C(=O)N[C@@H](CC3CCCCC3)C(=O)NC3CCCc4ccccc43)ccc2O)cc1 (stereo partly specified) | 98 | 97 | 7
24 | COC1CCC(C(=O)Nc2ccc(-c3cccc(-c4nc5cccc(C)c5[nH]4)c3)cc2)CC1 (stereo unspecified) | 97 | 60 | 89
25 | CCOC(=O)COc1cccc(CNc2ccc3nc(N)nc(N)c3c2)c1 | 100 | 99 | 18
26 | O=C(/C=C/c1ccc(Cl)c(Cl)c1)NCCCCCN1CCC(NC(=O)NC2CCCCCC2)CC1 | 99 | 41 | 15
27 | O=C(Cc1c[nH]cn1)Nc1cccc(-c2ccc(-c3nc4cc(F)ccc4[nH]3)cc2)c1 | 100 | 84 | 4
